Here are results for 68 compounds from PubChem BioAssay AID2289 (National Center for Advancing Translational Sciences (NCATS), 2010).

SMILES strings stand for the structures. Out of some 340,000 compounds screened, about 3,300 (0.97%) were called active. Another 9% or so got no clear call; they are omitted. Calls come from the whole dose curve; as a rule, active = well fitted inhibition curve with a large enough effect; inconclusive = small, poorly fitted or top-dose-only effect, or effect the other way; inactive = flat fitted curve, though single readings scatter. The list shows a part of the results.
Potency is the fitted concentration of half-maximal effect.

The assay can be described thus: qHTS Assay for Modulators of miRNAs and/or Inhibitors of miR-21. Note: nearly all actives have a fitted effect of over 55% in size. The note with it: HeLa miR-21-FLuc reporter, luciferase luminescence, 48 h; actives lower the signal. In outline:
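HeLa cells endogenously expressing miR-21, stably carrying CMV-driven firefly luciferase with a downstream miR-21 binding site, 2000 cells/well. Titrations up to approximately 40 uM, 48 hours; luciferase luminescence read.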
(In general: In qHTS, concentration-response curves come from the screen itself.)
As for `COCCNC(=O)c1cc2oc3ccccc3c2n1C`, the Potency is 14.7 µM (active). To `C=CCN1C(=O)C(=O)N(Cc2nc3ccccc3s2)C1=O` belongs 11.7 µM (active); to `CC(C)(C)c1ccc(-c2noc(-c3ccno3)n2)cc1`, 1.17 µM (active); to `Cc1ccc(OCCSc2nc(N)cc(N)n2)cc1`, 4.65 µM (active). To `CCCc1cc(C(=O)Nc2ccc(CC)cc2)no1` belongs 5.21 µM (active); to `Cc1ccc(CC(=O)O/N=C(\N)c2ccccn2)cc1`, 4.14 µM (active); to `COCC(=O)Nc1ccc(OCc2ccccc2)cc1`, 11.7 µM (active). The result for `Cc1cc(/C(N)=N/OC(=O)c2ccc(Cl)cc2)no1` reads 1.47 µM (active); that for `CCn1nccc1C(=O)Nc1ccc(Cl)c(Cl)c1`, 8.26 µM (active); that for `COc1cccc(C(=O)Nc2ccc3c(c2)C(=O)c2ccccc2C3=O)c1`, 2.93 µM (active). As to `N/C(Cc1ccc([N+](=O)[O-])cc1)=N\OC(=O)c1ccccc1F`, the Potency is 16.5 µM (active).

Regarding `COc1cc(OC)c(NC(=O)CCCn2nc(C)c3sc4ccccc4c3c2=O)cc1Cl`, the Potency is 11.7 µM (active). The result for `Clc1cccc(Cl)c1C1=NOC(c2nnc(-c3ccccc3)o2)C1` (stereo not drawn) reads 13.1 µM (active); that for `COc1ccc(OCCSc2nc(N)cc(N)n2)cc1`, 3.29 µM (active); that for `Cc1nc2ccccc2nc(C)c1=NOCc1ccc(C#N)cc1`, 11.7 µM (active). To `CCOc1ccc(NC(=O)NC2CCCCCCC2)cc1` belongs 2.93 µM (active); to `N/C(CS(=O)(=O)c1ccccn1)=N\OC(=O)c1ccccc1Cl`, 4.65 µM (active); to `Cc1ccc(NC(=O)Nc2ccc3c(c2)OCO3)cc1F`, 0.736 µM (active). Consider `C/C(=N\NC(=O)c1sccc1C)c1ccncc1`, for which the Potency is 2.93 µM (active). The result for `Fc1ccc(-c2cc(-c3nc(-c4ccccc4)no3)[nH]n2)cc1` reads 5.85 µM (active); that for `COc1ccc(NC(=O)CSc2nc(SC)ns2)c(OC)c1`, 2.07 µM (active).

`O=C(NNc1nc2cc3c(cc2s1)OCO3)c1ccccc1`: the Potency is 13.1 µM (active). `Cc1nn(Cc2ccccc2Cl)c(Cl)c1C(=O)NCCc1ccccc1`: the Potency is 2.07 µM (active). The result for `CC(C)c1ccc(NC(=O)COc2ccccc2)cc1` reads 7.36 µM (active); that for `CC(=O)Nc1ccc(-c2nc3cc(Cl)ccc3o2)cc1`, 0.369 µM (active); that for `CSc1nnc(-c2cc3c(s2)-c2ccccc2CC3)o1`, 1.17 µM (active). To `Cc1ccc(-n2nnc(-c3cccnc3Cl)n2)cc1` belongs 0.521 µM (active); to `O=C(/C=C/c1ccc(F)cc1)NC(=S)N1CCN(c2ccccn2)CC1`, 13.1 µM (active).

Consider `COc1ccc(NC(=S)c2ccccc2)cc1`, for which the Potency was 6.56 µM (active). To `COc1ccccc1C(=O)Nc1ccc2c(c1)OCO2` belongs 9.27 µM (active); to `N/C(=N\OC(=O)c1ccc2c(c1)OCO2)c1cccnc1`, 3.69 µM (active). Consider `Cc1ccc(NC(=O)/C=C2\NC(=O)CS2)cc1`, for which the Potency was 16.5 µM (active).

With `CCC(=O)NC(=S)Nc1ccc(-c2nc3ccc(C)cc3s2)cc1`, the Potency was 8.26 µM (active).

Regarding `CCOc1ccc(C2=NC(c3ccc(OC)cc3)=Nc3ccc(Cl)cc3N2)cc1`, the Potency was 18.5 µM (active). Regarding `Cc1ccc(/C=N/NC(=S)N2CCOCC2)cc1`, the Potency was 13.1 µM (active).

For the compound `Cc1nc2ccccc2nc1N/N=C/c1ccc(O)cc1`, the Potency was 18.5 µM (active). To `CN1CCSc2ccc(C(=O)Nc3ccc(Cl)cc3)cc21` belongs 1.04 µM (active); to `CN(C)Cc1c(-c2ccc(Cl)cc2)nc2ccccn12`, 6.56 µM (active). For the compound `Cc1ccc2oc(C(=O)Nc3nonc3C)c(C)c2c1`, the Potency is 4.65 µM (active). On to `NC(=O)NC(=O)C(Nc1ccc(N2CCCCC2)cc1)c1ccccc1` (stereo not drawn), for which the Potency is 13.1 µM (active). For the compound `C/C(=N\Nc1nncc2ccccc12)c1ccc(OCC(=O)N(C)C)cc1`, the Potency is 4.65 µM (active). `COc1ccccc1N1CCN(C(=O)c2nc(-c3ccc(C)cc3)n3c2CCCCC3)CC1`: the Potency is 1.47 µM (active).

Regarding `S=C(Nc1ccccc1)c1nc2ccccc2s1`, the Potency is 2.07 µM (active). To `COc1ccccc1C1N=C(c2ccccc2C)NO1` (stereo not drawn) belongs 7.36 µM (active); to `CS(=O)c1ccccc1-c1nc(-c2ccc(Cl)cc2)no1` (stereo not drawn), 6.56 µM (active).

In the case of `CC(=O)Nc1nc2ccc(NC(=O)c3ccco3)cc2s1`, the Potency was 10.4 µM (active). Regarding `CCCCOC(=O)Oc1ccc2c(=O)c(Oc3cccc(C)c3)coc2c1`, the Potency is 18.5 µM (active).

As to `Cc1ccc(-c2cn(-c3ccccc3)c(SCC(=O)NC3CCS(=O)(=O)C3)n2)cc1C` (stereo not drawn), the Potency is 7.36 µM (active). The result for `CCn1nc(C)c(/C=N/NC(=O)Cc2ccc(Cl)cc2)c1C` reads 11.7 µM (active); that for `COc1ccccc1-c1nn2c(-c3ccco3)nnc2s1`, 4.65 µM (active).

Turning to `c1ccc(Cc2nnc3sc(-c4ccc5c(c4)OCCO5)nn23)cc1`, the Potency is 14.7 µM (active). The result for `O=C(NCCc1ccccc1)c1cc(-c2ccco2)on1` reads 3.29 µM (active); that for `Cc1c(/C=C/C(=O)c2cccs2)cnn1C`, 14.7 µM (active); that for `COc1ccc(NC(=S)N/C(=N/CS(=O)(=O)c2ccccc2)c2ccccc2)cc1`, 5.21 µM (active). The result for `Nc1ccc(SCc2nc3cccc4c3n2CCC4)cc1` reads 14.7 µM (active). To `Cc1cc2c([nH]c3ccccc32)c2c1OC(C)(C)C=C2` belongs 3.69 µM (active).

As to `COc1cccc(NCCC(=O)c2cccc([N+](=O)[O-])c2)c1`, the Potency was 13.1 µM (active). The result for `O=S(=O)(Nc1cccc(-c2ccc(N3CCCCCC3)nn2)c1)c1cccc(F)c1` reads 9.27 µM (active); that for `Cc1ccc(CONC(=O)c2ccccc2)cc1`, 18.5 µM (active).

As to `Cc1cc(C(=O)COC(=O)c2cc(Cl)ccc2N)c(C)n1Cc1ccco1`, the Potency is 2.93 µM (active).

Consider `Clc1ccc(COc2ccccc2-c2ccnc3ncnn23)cc1`, for which the Potency is 13.1 µM (active). To `C/C(=N\Nc1nncc2ccccc12)c1ccc(C(C)(C)C)cc1` belongs 7.36 µM (active); to `CCCCNC(=O)c1cccc(NC(=O)c2nsc3ccccc23)c1`, 2.93 µM (active); to `Cc1cc(C)n(-c2nnc(NC34CC5CC(CC(C5)C3)C4)nn2)n1`, 5.21 µM (active). In the case of `Cc1cccc(NC(=O)c2sc3nc(N)c(C#N)cc3c2N)c1`, the Potency was 4.14 µM (active). The result for `Nc1nnc(-c2ccc(Cl)cc2Cl)s1` reads 8.26 µM (active); that for `COc1nc(Nc2cccc(C(F)(F)F)c2)nc(OC)n1`, 14.7 µM (active). The result for `COc1ccccc1C(=O)N/N=C/c1ccc2c(c1)OCO2` reads 3.29 µM (active).
